# Laboratory results: PubChem BioAssay (NCATS)
# Records with an inconclusive call do not appear. Where a call stands in place of a potency, no number is given. The source made the active and inactive calls. Unless noted, the call rests on the fitted dose curve; in most records, active means well fitted curve in the direction sought with a large enough effect; inconclusive means small, poorly fitted or top-dose-only effect, or another doubt; inactive means no such curve, though single readings can be large; an effect the other way counts as inactive or inconclusive.
# Experiments:
# [1] = S16 Schwann cell PMP22 intronic element firefly luciferase assay (AID 624032); further: nearly all actives have a fitted effect of over 30% in size; further: potency means the concentration at half of the fitted maximal effect
# Summary of the method: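 Rat S16 Schwann cells stably carrying firefly luciferase driven by a PMP22 intronic element, in 10% FBS, treated 24 h at 37 C. ONE-Glo luminescence normalized to PTC124 control and DMSO (0%); curves classed by r2, magnitude and activity.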
# [2] = test system: 3D7; test: qHTS profiling for inhibitors of Plasmodium falciparum proliferation (AID 504749); further: nearly all actives have a fitted effect of over 60% in size; further: potency means the concentration at half of the fitted maximal effect; details: P. falciparum in erythrocytes, SYBR Green DNA, 72 h; series mostly up to 28.7 µM
# Summary of the method: (§1)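 Readout was DNA-dye fluorescence from lysed cultures, ex 485/em 535 nm. Parasitized red cells had grown 72 h with compound; data scaled between 0.29 uM artemisinin and DMSO wells and corrected using vehicle-only plates.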
# [3] = test system: 7G8; test: as above; details: P. falciparum in erythrocytes, SYBR Green DNA, 72 h; series mostly up to 28.7 µM
# Summary of the method: as §1
# [4] = test system: CP194; test: as above; details: P. falciparum in erythrocytes, SYBR Green DNA, 72 h; series mostly up to 28.7 µM
# Summary of the method: as §1
# [5] = test system: CP260; test: as above; details: P. falciparum in erythrocytes, SYBR Green DNA, 72 h; series mostly up to 28.7 µM
# Summary of the method: as §1
# [6] = test system: CP315; test: as above; details: P. falciparum in erythrocytes, SYBR Green DNA, 72 h; series mostly up to 28.7 µM
# Summary of the method: as §1
# [7] = test system: CP335; test: as above; details: P. falciparum in erythrocytes, SYBR Green DNA, 72 h; series mostly up to 28.7 µM
# Summary of the method: as §1
# [8] = test system: DIV14; test: as above; details: P. falciparum in erythrocytes, SYBR Green DNA, 72 h; series mostly up to 28.7 µM
# Summary of the method: as §1
# [9] = test system: DIV17; test: as above; details: P. falciparum in erythrocytes, SYBR Green DNA, 72 h; series mostly up to 28.7 µM
# Summary of the method: as §1
# [10] = test system: Dd2; test: as above; details: P. falciparum in erythrocytes, SYBR Green DNA, 72 h; series mostly up to 28.7 µM
# Summary of the method: as §1
# [11] = test system: ICS; test: as above; details: P. falciparum in erythrocytes, SYBR Green DNA, 72 h; series mostly up to 28.7 µM
# Summary of the method: as §1
# [12] = test system: TAB165; test: as above; details: P. falciparum in erythrocytes, SYBR Green DNA, 72 h; series mostly up to 28.7 µM
# Summary of the method: as §1
# [13] = molecular target: Luciferin 4-monooxygenase (Photinus pyralis) (UniProt P08659); test: Biochemical firefly luciferase enzyme assay for NPC (AID 624030);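 further: purified P. pyralis luciferase at 10 nM with luciferin and ATP substrate; nearly all actives have a fitted effect of over 70% in size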
# Luciferin 4-monooxygenase (Photinus pyralis), sequence (P08659 whole entry, looked up): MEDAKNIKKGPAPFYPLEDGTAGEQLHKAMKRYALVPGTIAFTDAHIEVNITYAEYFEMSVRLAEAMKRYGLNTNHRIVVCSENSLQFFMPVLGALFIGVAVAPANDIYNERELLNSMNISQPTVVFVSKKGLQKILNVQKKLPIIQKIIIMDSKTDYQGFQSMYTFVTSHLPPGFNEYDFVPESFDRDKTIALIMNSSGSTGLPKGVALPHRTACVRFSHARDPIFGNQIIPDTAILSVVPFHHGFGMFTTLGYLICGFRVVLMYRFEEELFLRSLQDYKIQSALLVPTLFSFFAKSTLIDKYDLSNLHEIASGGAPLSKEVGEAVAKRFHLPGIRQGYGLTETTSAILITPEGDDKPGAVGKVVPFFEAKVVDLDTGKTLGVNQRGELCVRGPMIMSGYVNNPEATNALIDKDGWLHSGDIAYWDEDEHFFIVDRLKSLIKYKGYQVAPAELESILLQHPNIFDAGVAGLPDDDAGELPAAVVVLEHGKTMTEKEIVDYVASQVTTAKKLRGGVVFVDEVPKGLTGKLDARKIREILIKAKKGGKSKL
# Summary of the method: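 Purified P. pyralis luciferase at 10 nM in 50 mM Tris Acetate (final), luminescence read within 5 minutes of enzyme addition to compounds. Activity normalised to PTC124 versus DMSO; concentration-response curves classed by r2, magnitude and activity.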
# [14] = S16 Schwann cell PMP22 intronic element beta-lactamase assay (AID 624044; calls by dose curve; further: nearly all actives have a fitted effect of over 15% in size)
# Summary of the method: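 Rat S16 Schwann cells with beta-Lac driven by a PMP22 intronic element, compound-treated 24 h at 37 °C. LiveBLAzer FRET B/G read: 460 nm normalized to potassium clavulanate vs DMSO; 535 nm FRET as viability; concentration-effect curves classified.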
# [15] = test system: CP262; test: qHTS profiling for inhibitors of Plasmodium falciparum proliferation (AID 504749); further: nearly all actives have a fitted effect of over 60% in size; further: potency means the concentration at half of the fitted maximal effect; details: P. falciparum in erythrocytes, SYBR Green DNA, 72 h; series mostly up to 28.7 µM
# Summary of the method: as §1
# [16] = test system: CP269; test: as above; details: P. falciparum in erythrocytes, SYBR Green DNA, 72 h; series mostly up to 28.7 µM
# Summary of the method: as §1
# [17] = test system: CP325; test: as above; details: P. falciparum in erythrocytes, SYBR Green DNA, 72 h; series mostly up to 28.7 µM
# Summary of the method: as §1
# [18] = test system: DFO2036; test: as above; details: P. falciparum in erythrocytes, SYBR Green DNA, 72 h; series mostly up to 28.7 µM
# Summary of the method: as §1
# [19] = test system: FAB9; test: as above; details: P. falciparum in erythrocytes, SYBR Green DNA, 72 h; series mostly up to 28.7 µM
# Summary of the method: as §1
# [20] = test system: N140; test: as above; details: P. falciparum in erythrocytes, SYBR Green DNA, 72 h; series mostly up to 28.7 µM
# Summary of the method: as §1
SMILES,Potency [1],Potency [2],Potency [3],Potency [4],Potency [5],Potency [6],Potency [7],Potency [8],Potency [9],Potency [10],Potency [11],Potency [12],outcome [13],outcome [14],Potency [15],Potency [16],Potency [17],Potency [18],Potency [19],Potency [20]
OC[C@H](S)CS,7.21 µM (active),3.16 µM (active),0.891 µM (active),inactive,0.891 µM (active),inactive,3.38 µM (active),12 µM (active),3.38 µM (active),2.24 µM (active),2.24 µM (active),inactive,,,,,,,,
C[N+]1(C)[C@@H]2CC(OC(=O)[C@@H](CO)c3ccccc3)C[C@@H]1[C@H]1O[C@H]12 (some centres not stated),inactive,inactive,inactive,,inactive,inactive,inactive,inactive,inactive,inactive,inactive,inactive,inactive,inactive,inactive,inactive,inactive,inactive,inactive,inactive
C(=C/c1ccccc1)/CN1CCN(C(c2ccccc2)c2ccccc2)CC1,,,,inactive,,inactive,,,inactive,,7.94 µM (active),inactive,inactive,inactive,inactive,inactive,inactive,inactive,inactive,inactive
N[C@H](COP(=O)(O)O)C(=O)O,inactive,inactive,inactive,inactive,inactive,inactive,inactive,inactive,inactive,inactive,inactive,inactive,inactive,inactive,inactive,inactive,inactive,inactive,inactive,inactive
CC(=O)N1CCN(c2ccc(OC[C@@H]3CO[C@@](Cn4ccnc4)(c4ccc(Cl)cc4Cl)O3)cc2)CC1,inactive,inactive,11.2 µM (active),,inactive,,,,,inactive,,,inactive,inactive,inactive,inactive,inactive,inactive,inactive,inactive
